The source of these data is PubChem BioAssay (NCI).

This is part of a sample that, as a whole, favours compounds with a hit. Of some 83,000 tested, about 20% had one in any assay.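 Results are percent growth after 48 hours of single-concentration exposure. 100 means growth as in untreated cells, lower positive values show inhibition; negative values down to -100 show cell death.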 A number with no mark means an inactive call. Activity calls are given as the source filed them. How the source made its calls: active means growth percent below 10; inactive means the rest.

Common to all, as to experiment: NCI-60 one-dose screen, 48 h (100 = growth as untreated, 0 = no growth, -100 = all killed)
Holding throughout (conditions): 10 µM unless noted

In assay [1] the test system is SR leukemia.
Assay [2] concerns RPMI-8226 leukemia.
Assay [3] relates to OVCAR-8 ovarian.
The test system of assay [4] is OVCAR-5 ovarian.
The test system of assay [5] is OVCAR-4 ovarian.
Assay [6] concerns SK-OV-3 ovarian.
Assay [7] relates to IGROV1 ovarian.
The test system of assay [8] is OVCAR-3 ovarian.
In assay [9] the test system is HS 578T breast.
Assay [10] relates to NCI/ADR-RES ovarian.
The subject of assay [11] is T-47D breast.
Assay [12] concerns BT-549 breast.
For assay [13], the system named is MDA-MB-435 melanoma.
Assay [14] has as its system SW-620 colon.
In assay [15] the test system is MCF7 breast.
The test system of assay [16] is HCT-116 colon.
Assay [17] has as its system HCC-2998 colon.
The test system of assay [18] is KM12 colon.

As to `CCN(CC)C(=O)CCCCCn1c2ccccc2c2c3c(c4c5ccccc5[nH]c4c21)C(=O)N(O)C3=O`, the growth in assay [1] is 5.8% (active); in assay [2] it was 16.1%; in [3], 20.8%; in assay [4], 104%; in assay [5] it was 56.6%; in assay [6], 79.5%. In addition, the growth in assay [7] was 27.6%; in [8], 46.5%; in assay [9], 71.1%; in [10], 12.7%; in assay [11] it was 28.2%; in assay [12], 56.8%. The growth was 25.3% in [13]; 70.1% in assay [14]; 18.5% in assay [15]; 37.8% in assay [16]; 44% in assay [17]; 30.8% in [18].
`C=C1C(=O)O[C@H]2[C@H]1CC/C(COC(=O)NCc1cc3ccccc3[nH]1)=C\CC[C@@]1(C)O[C@@H]21`: the growth was -2.88% (active) in assay [1]; -32.8% (active) in [2]; 6.1% (active) in assay [3]; 26.2% in [4]; -0.221% (active) in assay [5]; 86.7% in [6]. For the same compound, the growth is -20.5% (active) in [7]; -54.4% (active) in assay [8]; 79.3% in [9]; 71.4% in assay [10]; -43.1% (active) in assay [11]; -24.2% (active) in [12]. In addition, the growth in assay [13] is 2.87% (active); in assay [14] it was -37.8% (active); in assay [15], 0.667% (active); in assay [16], -81.9% (active); in [17] it was 98.3%; in assay [18], 81%.
In the case of `CC(=O)OCCCCCCn1c2ccccc2c2c3c(c4c5ccccc5n(C)c4c21)C(=O)N(O)C3=O`, the growth in assay [1] was 17.1%; in [2] it was 31.2%; in assay [3] it was 66.3%; in [4] it was 98.6%; in assay [5], 70.5%; in assay [6], 86.9%. Moreover, the growth was 49.6% in assay [7]; 77.2% in assay [8]; 124% in assay [9]; 52.1% in assay [10]; 42.9% in assay [11]; 69.2% in [12]. Moreover, the growth in assay [13] is 75.9%; in [14] it was 76.4%; in assay [15] it was 30.4%; in assay [16] it was 48.6%; in assay [17], 76%; in [18] it was 68.8%.
Regarding `CC(=O)n1c(/C(C#N)=C/c2ccc(N(C)C)cc2)cc2ccccc21`, the growth in assay [1] was 26.8%; in [2], 16.2%; in assay [3], 40.3%; in assay [4], 60.7%; in assay [5], 76.8%; in assay [6] it was 34.8%. Further, the growth was 40.3% in [7]; 8.84% (active) in [8]; 11.9% in assay [9]; 16.7% in assay [10]; 35.8% in [11]; 17.7% in assay [12]. For the same compound, the growth was 2.22% (active) in [13]; 24.6% in assay [14]; 20.1% in [15]; 27.7% in assay [16]; 50.5% in assay [17]; 31.6% in assay [18].
Take `Cc1cc(C)n(Cc2cc(C(C)(C)C)cc(C(C)(C)C)c2)c(=O)c1C#N`: the growth in assay [1] was 84%; in assay [2], 93.7%; in [3], 93.4%; in assay [4], 83.8%; in [5] it was 90.4%; in assay [6], 87%. Also, the growth in assay [7] is 96.8%; in [8] it was 106%; in assay [9], 81.6%; in assay [10], 96.7%; in [11] it was 79.3%; in assay [12], 88.5%. The growth in assay [13] is 102%; in assay [14] it was 101%; in assay [15], 88.4%; in [16], 79.3%; in [17], 116%; in assay [18] it was 97.5%.
`C[C@@H](Oc1ccc(C(=O)NS(=O)(=O)C(C)(C)C)cc1C(F)(F)F)c1ccc(Oc2ccccc2)cn1`: the growth in assay [1] was 29.7%; in [2], 71.5%; in assay [3] it was 41.2%; in [4], 86.5%; in assay [5], 67.2%; in [6], 69.6%. Besides, the growth in [7] is 37.4%; in [8], 8.19% (active); in [9], 4.34% (active); in [10], 66.4%; in [11] it was 39%; in [12], 27.6%. In addition, the growth in assay [13] was -50.1% (active); in assay [14], 23.3%; in assay [15] it was 15%; in assay [16] it was 25.5%; in [17] it was 61.1%; in assay [18], 28.3%.
`CCCCC[C@H]1CC=C2C(=O)C=C[C@@H]2CC=CCCCC(=O)O[C@@H](CCCCC)CC=C2C(=O)C=C[C@@H]2CC=CCCCC(=O)O[C@@H](CCCCC)CC=C2C(=O)C=C[C@@H]2CC=CCCCC(=O)O1`: the growth is -6.53% [8.75 µM] (active) in [1]; -9.62% [8.75 µM] (active) in [2]; 12.2% [8.75 µM] in assay [3]; -23.7% [8.75 µM] (active) in assay [4]; 22.4% [8.75 µM] in [5]; 36.7% [8.75 µM] in [6]. Moreover, the growth is -46.1% [8.75 µM] (active) in [7]; -54.2% [8.75 µM] (active) in assay [8]; 40.2% [8.75 µM] in assay [9]; 49.8% [8.75 µM] in assay [10]; -10.2% [8.75 µM] (active) in assay [11]; -37.7% [8.75 µM] (active) in [12]. Also, the growth in assay [13] was -31.8% [8.75 µM] (active); in assay [14], 2.25% [8.75 µM] (active); in assay [15] it was 5.55% [8.75 µM] (active); in assay [16], -89.8% [8.75 µM] (active); in assay [17], -38.7% [8.75 µM] (active); in assay [18], -41% [8.75 µM] (active).
In the case of `Cc1ccc(Sc2sc(-c3ccccc3)nc2[P+](c2ccccc2)(c2ccccc2)c2ccccc2)cc1`, the growth was -10.1% (active) in assay [1]; -39.2% (active) in assay [2]; 7.53% (active) in assay [3]; 25.4% in [4]; 2.09% (active) in assay [5]; -22.5% (active) in assay [6]. Besides, the growth in assay [7] was -0.559% (active); in [8], -9.1% (active); in assay [9] it was -1.87% (active); in assay [10] it was -7.72% (active); in assay [11], -9.83% (active); in [12], -15.4% (active). Moreover, the growth in assay [13] is -16.3% (active); in assay [14], 8.24% (active); in assay [15], -4.53% (active); in [16], -14.3% (active); in assay [17] it was -11.2% (active); in assay [18] it was -37.6% (active).
